Source: PubChem BioAssay
D2 ag-1 – agonists of human D2 dopamine receptor; HEK293 T-REx D2 cells, calcium flux agonist mode; 340,000 tested, 0.53% active; activation, % at 2 µM; P14416;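 active = activation over 3 SD above normal in the single-dose calcium agonist read, cut at about 30% in these data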; note: 0% is about no effect
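Agonism is scored from calcium flux in a force-coupled, inducible HEK293 cell line expressing D2, read kinetically for 180 s after compound addition against dopamine controls.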
D2 PAM-1 – positive allosteric modulators of human D2 dopamine receptor; P14416; HEK293 T-REx D2, calcium flux, EC20 dopamine potentiation; potentiation, % at 10 µM; 340,000 tested, 0.34% active; AID 485347;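 active = potentiation over 3 SD above the plate norm, cut at about 30% in these data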; note: 0% is about no effect
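Tetracycline-induced Hek293 Trex D2 cells, force-coupled to calcium, loaded with no-wash calcium dye. Compound added with 180 s kinetic read for agonism, then EC20 dopamine and a further 180 s read for potentiation.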
D2 ag-2 – agonists of human D2 dopamine receptor (beta-arrestin). P14416. DiscoveRx PathHunter D2 beta-arrestin, luminescence, 90 min; 100% = 57 uM dopamine signal. activation, % (test concentration not listed). 360,000 tested, 0.084% active. AID 624465; in the data active = activation above about 40%; inconclusive = between about 15% and that limit
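DiscoveRx PathHunter D2 beta-arrestin cells (2,100/well) attached overnight, then compound-stimulated 90 min at 37 C in HBSS/10 mM HEPES/0.1% Tween-20 buffer; beta-galactosidase complementation read by luminescence after 1 h at ambient temperature. Dopamine 57 uM final (EC100) as control.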
D2 PAM-2 – human D2 receptor positive allosteric modulation; P14416; DiscoveRx D2 beta-arrestin cells, luminescence, 90 min; 100% = 57 uM dopamine signal; potentiation, % (no concentration beside the values); 360,000 tested, 0.23% active; in the data active = potentiation above about 50%; inconclusive = mostly about 30% to 49%
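PathHunter D2 cells, attached overnight at 37 deg C, received compound in DMSO plus dopamine at EC20 (50 nM final) for 90 min at 37 deg C. Beta-arrestin recruitment was read as luminescence after 1 h with detection reagent at ambient temperature.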
D2 antag – antagonists of human D2 dopamine receptor. HEK293 TREx D2 cells, calcium flux, dopamine EC80. AID 485344. 340,000 tested, 2% active. P14416. inhibition, % at 10 µM; in the data active = inhibition above about 30%; inactive = below that, where a call was filed; note: 0% is about no effect
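Antagonism is scored as inhibition of an EC80 dopamine-evoked calcium signal in a force-coupled, tetracycline-inducible HEK293 T-REx D2 line, with compound present 180 s before agonist.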
D3 ag – confirmation of human D3 dopamine receptor agonists, beta-arrestin; DiscoveRx D3 beta-arrestin cells, luminescence, 90 min; shares compounds with D2 ag-1; 2,300 tested, 4% active; AID 720506; Potency, µM (series often up to 76.9 µM), without a hit: at the top dose activation, actives largely listed as activators;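 note: potency is the fitted concentration of half-maximal effect; 100% = dopamine control response; nearly all actives have a fitted effect of over 70% in size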
Target sequence (P35462 whole entry, looked up): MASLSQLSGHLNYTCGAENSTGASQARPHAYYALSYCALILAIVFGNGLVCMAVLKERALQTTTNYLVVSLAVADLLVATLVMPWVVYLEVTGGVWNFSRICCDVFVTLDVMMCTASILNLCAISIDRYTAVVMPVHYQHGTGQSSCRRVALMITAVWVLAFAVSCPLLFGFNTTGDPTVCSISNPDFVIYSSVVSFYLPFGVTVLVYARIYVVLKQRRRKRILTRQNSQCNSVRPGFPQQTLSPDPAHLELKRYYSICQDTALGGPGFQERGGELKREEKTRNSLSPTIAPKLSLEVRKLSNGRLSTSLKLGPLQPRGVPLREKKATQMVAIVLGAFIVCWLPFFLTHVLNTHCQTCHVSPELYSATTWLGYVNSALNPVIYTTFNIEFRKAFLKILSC
D2 ag-3 – D2 receptor agonism, beta-arrestin counterscreen | shares compounds with D2 ag-1 | DiscoveRx PathHunter D2 beta-arrestin, luminescence, 90 min; response scale: percent relative to full dopamine signal | Potency, µM (doses to about 76.9 µM), for inactives: at the top dose activation, most hits filed as activators | 2,300 tested, 5.9% active | AID 720507; note: potency is the fitted concentration of half-maximal effect; % of control where 0% means no effect; nearly all actives have a fitted effect of over 70% in size
* hit, by the source's call; ? = inconclusive; nt = no result given. In the library only some 2.4% were active in any assay of this set; here they are far more common. Unless noted, calls come from the whole dose curve; as a rule, active = well fitted activation curve with a large enough effect; inconclusive = small, poorly fitted or top-dose-only effect; inactive = flat fitted curve, though single readings scatter.

SMILES	D2 ag-1	D2 PAM-1	D2 ag-2	D2 PAM-2	D2 antag	D3 ag	D2 ag-3
CCCCN(CC)CCCNC(=S)Nc1ccc2nc(N3CCN(C)CC3)cc(C)c2c1	71*	-29	7	-5	40*	24%	21%
NC(=NC(=O)c1ccc(Cl)cc1)N1N=CCC1c1ccccc1 (centres undefined)	50*	-6	-4	2	23	-2%	5%
COC(=O)c1[nH]c2cc(C)ccc2c1NC(=O)CN1CCN(C(=O)c2ccco2)CC1	nt	nt	11	-15	nt	-6%	19%
CCn1c(/C=C/N(C(C)=O)c2ccccc2)[n+](CC)c2ccc(Cl)cc21	2	-1	-2	-17	-5	nt	nt
O=C(CN1CCN(c2ccccn2)CC1)NCCc1ccccc1	5	-6	5	-4	-7	nt	nt
N/C(=N\OC(=O)c1ccc([N+](=O)[O-])cc1)c1ccc(Br)cc1	0	4	14	7	-15	nt	nt
c1ccc(N2CCN(c3c4c(nc5ncnn35)CCC4)CC2)cc1	-1	1	1	4	-26	nt	nt
O=C(NC(=S)Nc1ccc(CN2CCOCC2)cc1)c1ccccc1[N+](=O)[O-]	nt	nt	-1	-1	nt	-21%	-1%
C/C(=N\NC(=O)C12CCC(C)(C(=O)O1)C2(C)C)c1ccccc1O (centres undefined)	83*	-30	?	-9	82*	?	?
CCN(C(=O)c1nn(-c2ccc(OC)c(Cl)c2)c(=O)c2c1c1ccccc1n2C)c1cccc(C(F)(F)F)c1	0	-3	nt	nt	nt	nt	nt
COc1ccc(NC(=O)CN2CCN(c3ccccc3)CC2)cc1	54*	-23	-1	-8	50*	9%	14%
FC(F)(F)c1ccc(Cl)c(NC2=NCCCCC2)c1	53*	-19	-6	-10	11	-1%	13%
COC(=O)Nc1cc([N+](=O)[O-])ccc1OC	2	10	-1	-6	-6	nt	nt
O=c1c2c(n3cnnc3n1-c1ccccc1)-c1ccccc1CC21CCCCC1	0	-2	0	7	5	nt	nt
O=C(CCN1C(=O)COc2ccccc21)NCCN1CCN(c2ccccc2F)CC1	36*	-24	2	-27	45*	-5%	1%
Cc1ccc(C2C=C(c3ccccc3)Nc3nc(NS(=O)(=O)c4ccc(C)cc4)nn32)cc1 (centres undefined)	2	-4	nt	nt	nt	nt	nt
CC(C(=O)Nc1cccc(S(=O)(=O)N2CCOCC2)c1)N1CCN(C/C=C/c2ccccc2)CC1 (centres undefined)	51*	-23	-2	-12	80*	?	22%
Cc1cccc(NC(=O)N2CCc3ccccc3C2)c1C	26	-6	-6	-5	5	-13%	0%
O=C(NC(=S)N1CCN(Cc2ccccc2)CC1)c1ccco1	70*	-4	5	-3	20	-1%	0%
CCCc1nc2ccc(NC(C)=O)cc2c(=O)n1Cc1ccccc1Cl	0	1	-2	-2	-1	-7%	0%
COc1ccccc1-c1oc2ccccc2c1-c1ccc2cc[nH]c2c1	0	16	4	-3	-5	1%	3%
Clc1ccc(CN2CCN(c3ncccn3)CC2)cc1	73*	-17	68*	53*	85*	?	2.8µM*
CCCCNC(=O)C(CC)(ONc1ccccc1C(F)(F)F)c1ccccc1 (centres undefined)	0	7	-3	-16	-10	-3%	9%
O=C(c1ccco1)N1CCN(CC2CC3C=CC2C3)CC1 (centres undefined)	24	nt	42*	?	84*	?	?
CSc1ccc(CCNS(=O)(=O)c2cc(-c3cc(C)no3)ccc2C)cc1	0	9	nt	nt	nt	nt	nt
SMILES	D2 ag-1	D2 PAM-1	D2 ag-2	D2 PAM-2	D2 antag	D3 ag	D2 ag-3
Nc1nc(CN2CCN(c3ccccc3)CC2)nc(N2CCCc3ccccc32)n1	nt	nt	?	54*	nt	35µM*	?
O=C(CN1CCN(c2ccccn2)CC1)NC1CCCC1	24	-9	7	-8	9	-13%	11%
O=C(O)C1CCCN1S(=O)(=O)c1cccc2nsnc12 (centres undefined)	45*	-12	0	-2	-6	-10%	-2%
O=C(CSC1=NS(=O)(=O)c2ccccc2N1)NCCc1ccccc1	28	1	2	-7	11	6%	0%
CC[C@H](C)[C@H](NC(N)=O)C(=O)NCCc1ccc(OC)cc1	0	-5	-3	-3	11	nt	nt
N=C(N)SCc1nc2ccccn2c1Br	0	-3	0	-22	2	nt	nt
COc1cccc(OC)c1OCC(O)CN1CCN(c2ccccc2)CC1 (centres undefined)	78*	-24	?	-31	115*	?	?
COc1ccc(OC)c(NC(=O)Cn2c(=O)c3cccn3c3ccccc32)c1	0	6	nt	nt	nt	nt	nt
Cc1cccc(N(CC(=O)NCc2ccco2)C(=O)CCC(=O)Nc2ccccn2)c1C	0	-5	-2	-7	-2	nt	nt
O=C(Nc1ccc(S(=O)(=O)NC2=NCCCCC2)cc1)c1cccs1	nt	nt	-3	1	nt	nt	nt
CCc1noc(C)c1C(=O)NNC(=O)COc1ccccc1C	1	-6	-2	-1	24	-6%	-5%
C=CCN=c1scc(-c2ccco2)n1/N=C/c1ccc(O)c(O)c1O	74*	-34	90*	101*	88*	40µM*	35µM*
COc1ccccc1N1CCN(Cc2ccco2)CC1	4	-16	1	-6	-11	nt	nt
CC1CCC(NC(=O)CCS(=O)(=O)c2ccc3c(c2)NC(=O)CS3)CC1 (centres undefined)	1	-1	-2	-4	3	nt	nt
Cc1nn(C)c(C)c1/C=C(/C(=O)C(C)C)n1cncn1	4	-6	-2	-12	10	-7%	-5%
CCOC(=O)C1(CCOc2ccccc2)CCN(Cc2cccn2-c2ncccn2)CC1	0	3	1	-7	-8	-8%	3%
O=C(Nc1ccccc1Cl)N1CCN(c2ccccn2)CC1	64*	-24	5	9	15	-2%	-1%
Cc1cccc(CCN=c2c([N+](=O)[O-])nn(-c3ccccc3)n2O)c1	0	-1	14	6	-9	nt	nt
c1ccc(CCNCC2COc3ccccc3O2)cc1 (centres undefined)	32*	-22	4	-13	24	2%	3%
O=C(CN1CCC2(CC1)OCCO2)c1ccc2cc[nH]c2c1	2	2	-2	-9	-5	nt	nt
O=C(CCC1N=C2c3ccccc3N=C(SCc3ccccc3F)N2C1=O)NC1CCCCC1 (centres undefined)	0	-11	nt	nt	nt	nt	nt
Cc1ccc(C)c(N2CCN(C(=O)c3cc4c(=O)n(Cc5ccco5)ccc4nc3C)CC2)c1	1	9	nt	nt	nt	nt	nt
